# Source: PubChem BioAssay (NCI)
# About 83,000 compounds went through this panel and 20% of them were active in at least one assay; those are over-represented in the sample as a whole.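 Testing used 96-well plates and a 48-hour single-concentration exposure. Example: -40 means 40% of the starting cells died.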 A number with no mark means an inactive call. How the source made its calls: active means growth percent below 10; inactive means the rest.
# Tested on: HL-60(TB) leukemia
# Assay: NCI-60 one-dose screen, 48 h (100 = growth as untreated, 0 = no growth, -100 = all killed)
# Settings: 10 µM unless noted
row,Compound,growth [%]
1,CCCN=C1NC(=O)/C(=C/c2nc(-c3ccc(OC)cc3)n3ccccc23)S1,79.8
2,COc1ccc(-c2nnc3c4[nH]cnc4ncn23)c(OC)c1,12.8
3,c1ccc(Sc2ncnc3ccccc23)cc1,74.1
4,O=C(COc1ccc(/C=C2\CSc3ccccc3C2=O)cc1)c1ccc(Cl)cc1,80
